# Data taken from the supplement of paper PMC9694430.
# Structures can show the parent of a compound that is named as a salt.
# Test system: LOC_OS05G07850-cb002
# Test: thermal shift delta Tm vs DMSO control; higher = stronger stabilization (binding)
# Conditions: 12.5 µM; protein concentration 2 µM
# Method in brief: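 Purified, E. coli-expressed rice kinase domain constructs were tested by differential scanning fluorimetry in 96-well plates: 19.5 μl of 2 μM kinase in 100 mM potassium phosphate pH 7.5, 150 mM NaCl, 10% glycerol, 5 × SYPRO Orange, plus compound in DMSO. Fluorescence was read from 25°C to 95°C at 0.05°C/s. Melting temperatures came from Boltzmann fits, and the shift is the triplicate mean relative to protein with DMSO alone.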
row,SMILES,thermal shift delta Tm [°C]
1,CCn1c(=O)c(-c2ccc(-c3cncs3)cc2Cl)cc2cnc(Nc3ccc(N4CCN(C)CC4)cc3)nc21,1.19
2,CNC(=O)c1cccc(-c2ccc3c(N4CCOC[C@@H]4C)nc(N4CCOC[C@@H]4C)nc3n2)c1 [Vistusertib (AZD2014)],0.07
3,CC(C)S(=O)(=O)c1ccc2nccc(Nc3ccc4scnc4c3)c2c1,3.36
4,Cn1cc(-c2ccc3ncc(Cc4ccc5ncccc5c4)n3n2)cn1,5.01
5,N#Cc1ccc2ncnc(NCCc3ccccc3)c2c1 [Senexin A],4.61
6,O=C1NC(=O)/C(=C/c2ccc3nccc(-c4ccncc4)c3c2)S1,8.62
7,Cn1cnc2c(F)c(Nc3ccc(Br)cc3F)c(C(=O)NOCCO)cc21,1.86
8,Cc1cc(Nc2ncc(Cl)c(Nc3ccccc3S(=O)(=O)C(C)C)n2)c(OC(C)C)cc1C1CCNCC1 [Ceritinib (LDK378)],3.05
9,Cc1nc2ccc(-n3ncc(C(=O)c4cc5ccccc5[nH]4)c3N)cc2[nH]1,2.01
10,C=C[C@@](C)(/C=C/c1ccc(O)cc1)CCC=C(C)C [Bakuchiol],0.26
11,"C=CC(=O)Nc1cccc(Nc2nc(Nc3ccc(N4CCN(C(C)=O)CC4)cc3OC)ncc2C(F)(F)F)c1 [Rociletinib (CO-1686, AVL-301)]",10.2
12,"CCCS(=O)(=O)Nc1ccc(F)c(C(=O)c2c[nH]c3ncc(-c4ccc(Cl)cc4)cc23)c1F [Vemurafenib (PLX4032, RG7204)]",10.3
13,COc1cc(OC)c(C=C2C(=O)Nc3ccccc32)c(OC)c1,0.55
14,CCN(CC)CCCC(C)Nc1nc(C)cc(Nc2ccc3nc(C)cc(N)c3c2)n1 (centres undefined),-0.09
15,CN1CC(O)C2=C/C(=N/NC(N)=O)C(=O)C=C21 (centres undefined) [Carbazochrome],1.06
16,Cc1cc(Nc2cc(N3CCN(C)CC3)nc(/C=C/c3ccccc3)n2)n[nH]1,11.7
17,Cc1ccc(NC(=O)Nc2cc(C(F)(F)F)ccc2F)cc1Nc1ccc2c(c1)NC(=O)/C2=C\c1ccc[nH]1,1.9

row,SMILES,thermal shift delta Tm [°C]
1,CO[C@H]1C[C@@H]2CC[C@@H](C)[C@@](O)(O2)C(=O)C(=O)N2CCCC[C@H]2C(=O)O[C@H]([C@H](C)C[C@@H]2CC[C@@H](O)[C@H](OC)C2)CC(=O)[C@H](C)/C=C(\C)[C@@H](O)[C@@H](OC)C(=O)[C@H](C)C[C@H](C)/C=C/C=C/C=C/1C [Rapamycin (Sirolimus)],0.51
2,C[S+]([O-])c1ccc(-c2nc(-c3ccc(F)cc3)c(-c3ccncc3)[nH]2)cc1 (centres undefined),1.83
3,CO[C@H]1CC[C@H](N2C(=O)CNc3ncc(-c4ccc(C(C)(C)O)nc4)nc32)CC1,0.66
4,O=C(Nc1ccccc1C(=O)NC1CCCCNC1=O)c1cc2ccccc2s1 (centres undefined),0.55
5,CCN1CCN(Cc2ccc(-c3cc4c(N[C@H](C)c5ccccc5)ncnc4[nH]3)cc2)CC1,5.78
6,Cc1cnc(NC(=O)Nc2cc(Br)c(C)cc2OC[C@@H]2CNCCO2)cn1,3.74
7,Cc1ccc(NC(=O)c2ccc(CN3CCN(C)CC3)cc2)cc1Nc1nccc(-c2cccnc2)n1 [Imatinib Mesylate (STI571)],2.65
8,NC(=O)c1ccc(N(C(N)=O)c2c(F)cccc2F)nc1-c1ccc(F)cc1F,-0.33
9,Cc1nc(-c2cn3c(n2)-c2ccc(-c4cnn(C(C)(C)C(N)=O)c4)cc2OCC3)n(C(C)C)n1 [Taselisib (GDC 0032)],0.89
10,COc1cc(N2CCC(N(C)C)CC2)ccc1Nc1ncc(Cl)c(Nc2ccccc2P(C)(C)=O)n1,15
11,COc1cc2c(Nc3ccc(NC(=O)c4ccccc4)cc3)ncnc2cc1OCCCN1CCOCC1,5.62
12,CNC(=O)c1cc(Oc2ccc(NC(=O)Nc3cc(C(C)(C)C)nn3-c3ccc4ncccc4c3)c(F)c2)ccn1 [Rebastinib (DCC-2036)],14.3
13,CC(C)(CO)n1cc(C(=O)c2cncc(NC(=O)Cc3ccc(Cl)cn3)c2)c2cnc(N)nc21,5.09
14,CS(=O)(=O)N1CCN(Cc2cc3nc(-c4cccc5[nH]ncc45)nc(N4CCOCC4)c3s2)CC1 [Pictilisib (GDC-0941)],5.5
15,C[C@@H]1COC(Nc2ccc3ncnc(Nc4ccc(OCc5nccs5)c(Cl)c4)c3c2)=N1 [Varlitinib],3.96
16,COc1cc(Nc2ncc(F)c(Nc3ccc4c(n3)NC(=O)C(C)(C)O4)n2)cc(OC)c1OC,13.2
17,CC(C)n1nc(-c2ccc3oc(N)nc3c2)c2c(N)ncnc21,7.34
